# Data taken from PubChem BioAssay (Tox21).
# Active and inactive are the calls of the source. The call rests on the fitted dose curve.
# Target: Thyrotropin-releasing hormone receptor (Homo sapiens) (UniProt P34981)
# Test: qHTS assay to identify small molecule agonists of the thyrotropin-releasing hormone receptor (TRHR) signaling pathway (AID 1346891);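 further: HEK293 cells expressing TRHR with calcium dye readout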
# Settings: TRHR-HEK293 calcium fluorescence, agonist mode; series mostly up to 57.6 µM; activation: at the top concentration
# In short: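 Kinetic fluorescence (3 min, 1 s intervals) reported intracellular calcium after compound transfer onto TRHR-Hek293 cells pre-loaded with dye for 2 h at 37 °C.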
# On the % scale 0 is the no-effect control and ±100 the full control effect.
# Chain of Thyrotropin-releasing hormone receptor (Homo sapiens) (P34981 whole entry, looked up): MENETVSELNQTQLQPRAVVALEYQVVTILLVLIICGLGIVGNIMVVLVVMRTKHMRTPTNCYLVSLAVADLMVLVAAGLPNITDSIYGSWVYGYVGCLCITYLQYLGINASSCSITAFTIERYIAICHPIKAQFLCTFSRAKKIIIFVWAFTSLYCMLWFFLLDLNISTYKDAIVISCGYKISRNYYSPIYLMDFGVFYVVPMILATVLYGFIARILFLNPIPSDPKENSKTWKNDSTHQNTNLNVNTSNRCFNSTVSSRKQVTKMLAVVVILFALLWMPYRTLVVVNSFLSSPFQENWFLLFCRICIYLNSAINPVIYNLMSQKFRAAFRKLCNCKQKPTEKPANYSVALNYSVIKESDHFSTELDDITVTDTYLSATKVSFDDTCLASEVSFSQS
row,SMILES,activation
1,C=C[Si]1(C)O[Si](C)(C=C)O[Si](C)(C=C)O[Si](C)(C=C)O1 (centres undefined),0.0324% (inactive)
2,Nc1ccccc1Nc1ccccc1,-0.323% (inactive)
3,Cc1ccccc1CCO,0.75% (inactive)
4,c1ccc(CN(Cc2ccccc2)Cc2ccccc2)cc1,0.913% (inactive)
5,N#Cc1ccc(CC(=O)c2cccc(C(F)(F)F)c2)cc1,-0.181% (inactive)
6,Cc1cc(N)n(-c2ccccc2)n1,0.541% (inactive)
7,COc1cc(CNC(=O)CCCC/C=C/C(C)C)ccc1O,0.0683% (inactive)
8,CCc1c(C)[nH]c2c1C(=O)C(CN1CCOCC1)CC2 (centres undefined),-0.282% [at 26.5 µM] (inactive)
9,CC(C)(C(=O)O)c1ccc(C(O)CCCN2CCC(C(O)(c3ccccc3)c3ccccc3)CC2)cc1 (centres undefined),-0.209% [at 26.5 µM] (inactive)
10,COc1ccc(CN(CCN(C)C)c2ncccn2)cc1,1.08% [at 26.5 µM] (inactive)
11,O=C(C1CCCCC1)N1CC(=O)N2CCCc3ccccc3C2C1 (centres undefined),0.112% [at 26.5 µM] (inactive)
12,CC(C)C/C=C(\C=O)c1ccccc1,-0.686% (inactive)
13,CC(CN=Cc1ccccc1O)N=Cc1ccccc1O (centres undefined),0.0905% (inactive)
14,Nc1ncnc2c1ncn2[C@@H]1O[C@H](CO)[C@@H](O)[C@H]1O,0.0911% [at 26.5 µM] (inactive)
15,CC(C)CCCCCOC(=O)CS,0.0612% (inactive)
16,Cc1ccc(S(=O)(=O)NC(=O)NC2CCCC2)cc1,-0.34% [at 26.5 µM] (inactive)
17,CC1(COc2ccc(CC3SC(=O)NC3=O)cc2)CCCCC1 (centres undefined),4% [at 26.5 µM] (inactive)
18,COc1ccc(C(=O)c2ccc(C)cc2)c(O)c1,0.339% (inactive)
19,Cc1c(N=C=O)cccc1N=C=O,-0.0905% (inactive)
20,Clc1nc2ccccc2nc1Cl,0.0109% (inactive)

row,SMILES,activation
1,c1ccc(CCNc2nc(-c3ccccc3)cs2)cc1,0.0232% [at 26.5 µM] (inactive)
2,CCc1ccc(C(=O)C(C)CN2CCCCC2)cc1 (centres undefined),0.123% [at 26.5 µM] (inactive)
3,O=C(Cl)c1ccc(F)c(Cl)c1,-0.598% (inactive)
4,O=C(OC1C[C@H]2CC[C@@H](C1)[N+]21CCCC1)C(O)(c1ccccc1)c1ccccc1 (some centres undefined),-0.0484% [at 26.5 µM] (inactive)
5,Cc1ccc2ccccc2c1[N+](=O)[O-],-0.158% (inactive)
6,C[C@H]1C[C@H]2[C@@H]3CCC4=CC(=O)C=C[C@]4(C)[C@@]3(F)[C@@H](O)C[C@]2(C)[C@@]1(O)C(=O)COP(=O)(O)O,-0.434% (inactive)
7,CC(=O)OCC(=O)[C@@]1(O)CC[C@H]2[C@@H]3CCC4=CC(=O)C=C[C@]4(C)[C@@]3(F)[C@@H](O)C[C@@]21C,-0.0422% [at 26.5 µM] (inactive)
8,CCN(CC)CC(=O)OCC(=O)[C@@]1(O)CC[C@H]2[C@@H]3CCC4=CC(=O)CC[C@]4(C)[C@H]3[C@@H](O)C[C@@]21C,0.465% [at 26.5 µM] (inactive)
9,O=C(O)c1ccc2c(c1)nc(C(=O)NC1CCN(C3CC3)CC1)n2Cc1cc(-c2ccc(Cl)s2)on1,2.01% [at 11.8 µM] (inactive)
10,O=C(O)c1cc(C(=O)O)cc([N+](=O)[O-])c1,-0.259% (inactive)
11,Cc1cc(SC2=C(O)C[C@@](CCc3ccc(N)cc3)(C(C)C)OC2=O)c(C(C)(C)C)cc1CO,-0.774% (inactive)
12,O=C(Nc1ccccc1)c1cc([N+](=O)[O-])ccc1Cl,-0.318% (inactive)
13,CC(C)(C)c1ccc(CCC=O)cc1,0.0136% (inactive)
14,CCCCCC1CCC(=O)O1 (centres undefined),-0.016% (inactive)
15,CCOCCn1c(N2CCCN(C)CC2)nc2ccccc21,0.117% [at 26.5 µM] (inactive)
16,C[C@H](CN1CCCC1)C(=O)c1ccc(C(F)(F)F)cc1,0.249% [at 26.5 µM] (inactive)
17,Sc1nc(S)nc(S)n1,-0.36% [at 26.5 µM] (inactive)
18,Cc1cc(C)c(C)c(O)c1,-0.315% (inactive)
19,COc1ccc(/C=C/S(=O)(=O)NC(=O)c2ccc(C)cc2Cl)cc1,0.826% (inactive)
